Here are results for 39 compounds from PubChem BioAssay (NCATS).

Results filed as inconclusive are left out. Entries that show only a call come without a potency. Activity calls are given as the source filed them. The call rests on the fitted dose curve; in most records, active means well fitted curve in the direction sought with a large enough effect; inconclusive means small, poorly fitted or top-dose-only effect, or another doubt; inactive means no such curve, though single readings can be large; an effect the other way counts as inactive or inconclusive.

One experiment can be described thus: Cell Viability - LYMP2-001 (AID 921). Further: nearly all actives have a fitted effect of over 70% in size. Conditions: LYMP2-001 lymphoblastoid cell viability; series mostly up to 92.2 µM. The procedure, abridged:
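Human lymphoblastoid cells (Coriell), 2500 per well, were preincubated 5 hr at 37 C, then exposed to compounds in complete medium for 24 hr at 37 C. Cellular ATP was read by CellTiter-Glo luminescence; AC50 from Hill fits of concentration-response data.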
Consider `O=CNc1ccccc1`, for which the Potency entry was “inactive”.

As for `Cc1ccc(C#N)cc1`, the Potency entry was “inactive”.

With `CC(C)C=O`, the Potency entry is “inactive”.

In the case of `CCCCCCC=O`, the Potency entry was “inactive”.

As for `CN(C)c1cccc(O)c1`, the Potency result is “inactive”.

Turning to `O=C(O)c1ccc(Cl)cc1Cl`, the Potency result was “inactive”.

Regarding `CCCC(Cl)CCCC(Cl)CCC(Cl)CCC(Cl)CCC(Cl)CCCC(Cl)CCC` (stereo not drawn), the Potency entry was “inactive”.

With `CNC(=O)c1ccccc1`, the Potency entry is “inactive”.

For the compound `ClCCl`, the Potency entry was “inactive”.

Regarding `CC(=O)Nc1ccc(C)cc1`, the Potency entry is “inactive”.

For `CC(C)(c1cc(Br)c(OCC(Br)CBr)c(Br)c1)c1cc(Br)c(OCC(Br)CBr)c(Br)c1` (stereo not drawn), the Potency result was “inactive”.

As for `CC(=O)Nc1ccc(N)cc1`, the Potency result is “inactive”.

Regarding `Cc1ccccc1C(N)=O`, the Potency entry is “inactive”.

In the case of `CC(=O)C1(C)CC2=C(CCCC2(C)C)CC1C` (stereo not drawn), the Potency entry is “inactive”.

For the compound `CC(C=O)Cc1ccc(C(C)(C)C)cc1` (stereo not drawn), the Potency entry is “inactive”.

In the case of `CCCCN(CCO)CCCC`, the Potency result is “inactive”.

`CC(O)CC(C)O` (stereo not drawn): the Potency result is “inactive”.

Regarding `OCCO`, the Potency entry was “inactive”.

`CC(=O)OC(C)=O`: the Potency result was “inactive”.

For `NS(=O)(=O)O`, the Potency result is “inactive”.

Turning to `CCOC(=O)C(C)C(C)=O` (stereo not drawn), the Potency result was “inactive”.

On to `Cc1ccc(C)c([N+](=O)[O-])c1`, for which the Potency result was “inactive”.

Regarding `C=C(C)C(=O)OCCCCCCCCCC`, the Potency entry is “inactive”.

On to `COC(=O)CCCC(=O)OC`, for which the Potency entry was “inactive”.

As for `c1ccc(Nc2ccccc2)cc1`, the Potency entry is “inactive”.

In the case of `O=C(O)c1cc(Cl)cc(Cl)c1`, the Potency entry is “inactive”.

In the case of `CC/C=C1/OC(=O)c2ccccc21`, the Potency result was “inactive”.

`Cc1ccco1`: the Potency result is “inactive”.

In the case of `NCCCCCCN`, the Potency result was “inactive”.

Turning to `BrC/C=C/CBr`, the Potency result is “inactive”.

Turning to `CC(=C/C=C/C(C)=C/C=C/C=C(C)/C=C/C=C(C)/C=C/C(=O)O)/C=C/C(=O)O`, the Potency entry is “inactive”.

As to `CCOC(C)(C)C`, the Potency entry is “inactive”.

On to `O=C(O)c1cccc(Cl)c1Cl`, for which the Potency entry is “inactive”.

In the case of `COc1ccc(OC)cc1`, the Potency result is “inactive”.

`Clc1cc(Cl)cc(Cl)c1`: the Potency result is “inactive”.

For `Cc1c(C(=O)O)cccc1[N+](=O)[O-]`, the Potency result was “inactive”.

With `CCCCCCCCCCCCC1CO1` (stereo not drawn), the Potency result is “inactive”.

Regarding `COCCOC(=O)c1ccccc1C(=O)OCCOC`, the Potency entry was “inactive”.

On to `CCCCCCCCC`, for which the Potency result was “inactive”.

The next experiment in a line: MultiTox-Fluor Cytotoxicity Assay - LYMP1-001 - Dead Cells (AID 946).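 Further: cells exposed to compound for 16 h.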 Conditions: LYMP1-001 lymphoblastoid cells, dead-cell protease fluorescence; series mostly up to 92.2 µM. In short, it runs like this:
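Seed 2500 LYMP1-001 cells/well, incubate 5 hr at 37 C; add compound, 16 hr at 37 C; add MultiTox-Fluor reagent, 60 min RT; read dead-cell fluorescence Ex/Em=485/520. Normalize to DMSO and 15 uM tetraoctylammonium bromide.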
As to `O=CNc1ccccc1`, the compound was classed as inactive.

With `Cc1ccc(C#N)cc1`, the compound was classed as inactive.

In the case of `CC(C)C=O`, the compound was classed as inactive.

`CCCCCCC=O`: the compound was classed as inactive.

As to `CN(C)c1cccc(O)c1`, the call was inactive.

Regarding `O=C(O)c1ccc(Cl)cc1Cl`, the compound was called inactive.

On to `CCCC(Cl)CCCC(Cl)CCC(Cl)CCC(Cl)CCC(Cl)CCCC(Cl)CCC` (stereo not drawn), for which the outcome was inactive.

`CNC(=O)c1ccccc1`: the compound was called inactive.

Regarding `ClCCl`, the call was inactive.

On to `CC(=O)Nc1ccc(C)cc1`, for which the result was inactive.

As for `CC(C)(c1cc(Br)c(OCC(Br)CBr)c(Br)c1)c1cc(Br)c(OCC(Br)CBr)c(Br)c1` (stereo not drawn), the call was inactive.

For `CC(=O)Nc1ccc(N)cc1`, the call was inactive.

For `Cc1ccccc1C(N)=O`, the result was inactive.

For `CC(=O)C1(C)CC2=C(CCCC2(C)C)CC1C` (stereo not drawn), the outcome was inactive.

As for `CC(C=O)Cc1ccc(C(C)(C)C)cc1` (stereo not drawn), the compound was called inactive.

For `CCCCN(CCO)CCCC`, the compound was classed as inactive.

Consider `CC(O)CC(C)O` (stereo not drawn), for which the compound was classed as inactive.

Consider `OCCO`, for which the outcome was inactive.

On to `CC(=O)OC(C)=O`, for which the compound was classed as inactive.

Regarding `NS(=O)(=O)O`, the call was inactive.

Consider `CCOC(=O)C(C)C(C)=O` (stereo not drawn), for which the outcome was inactive.

On to `Cc1ccc(C)c([N+](=O)[O-])c1`, for which the compound was classed as inactive.

With `C=C(C)C(=O)OCCCCCCCCCC`, the call was inactive.

Take `COC(=O)CCCC(=O)OC`: the call was inactive.

As for `c1ccc(Nc2ccccc2)cc1`, the call was inactive.

`O=C(O)c1cc(Cl)cc(Cl)c1`: the result was inactive.

With `CC/C=C1/OC(=O)c2ccccc21`, the compound was called inactive.

On to `Cc1ccco1`, for which the compound was classed as inactive.

Take `NCCCCCCN`: the call was inactive.

On to `BrC/C=C/CBr`, for which the result was inactive.

Take `CC(=C/C=C/C(C)=C/C=C/C=C(C)/C=C/C=C(C)/C=C/C(=O)O)/C=C/C(=O)O`: the call was inactive.

With `CCOC(C)(C)C`, the compound was called inactive.

In the case of `O=C(O)c1cccc(Cl)c1Cl`, the compound was classed as inactive.

Take `COc1ccc(OC)cc1`: the outcome was inactive.

As for `Clc1cc(Cl)cc(Cl)c1`, the compound was called inactive.

Consider `Cc1c(C(=O)O)cccc1[N+](=O)[O-]`, for which the call was inactive.

As to `CCCCCCCCCCCCC1CO1` (stereo not drawn), the compound was classed as inactive.

As to `COCCOC(=O)c1ccccc1C(=O)OCCOC`, the compound was called inactive.

As for `CCCCCCCCC`, the result was inactive.
